Sampled rows, rich in hits. Any-hit rate of the full collection: about 2.4%.
A3A deaminase = human APOBEC3A DNA deaminase inhibition | P31941 | recombinant A3A, FAM/TAMRA ssDNA deamination fluorescence | inhibition, % at 20 µM | 330,000 tested, 0.41% active;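 active = at least 40% inhibition at 20 µM here, with at most 30% in a related deaminase screen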;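 also: plate controls were A3A with DMSO for no effect and wells lacking A3A enzyme for full effect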
Target sequence (P31941 whole entry, looked up): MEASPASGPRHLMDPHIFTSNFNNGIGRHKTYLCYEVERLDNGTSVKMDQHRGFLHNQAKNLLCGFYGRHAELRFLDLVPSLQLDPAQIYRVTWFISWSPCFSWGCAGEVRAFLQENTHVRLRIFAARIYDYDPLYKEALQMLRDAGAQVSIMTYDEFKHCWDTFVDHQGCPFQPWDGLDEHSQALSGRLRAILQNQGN
PfM18AAP inh = blocks P. falciparum M18 aspartyl aminopeptidase; recombinant PfM18AAP, H-Glu-NHMec fluorogenic cleavage; inhibition, % at 7.35 µM; 290,000 tested, 1.2% active; AID 1822;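 active = inhibition above the campaign mean inhibition over all tested compounds plus 3 SD, cut at about 28% in these data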;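 also: 0% = plate median of test compound wells and 100% = 2 mM ZnCl2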
PfG6PD inh = PfG6PD (Plasmodium falciparum) enzyme inhibition | 350,000 tested, 0.78% active | inhibition, % at 20 µM | AID 504690 | PfGluPho enzyme, NADPH resazurin-diaphorase fluorescence;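 active = inhibition reaching at least a set limit at 20 µM in the primary screen, cut at about 59% in these data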;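 also: 0% = DMSO wells with substrate and 100% = DMSO wells lacking glucose-6-phosphate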
CR mimetic SO = lowers age-related superoxide in aged yeast cells; 330,000 tested, 0.18% active; S. cerevisiae aged cells, superoxide DHE fluorescence; stronger effect = lower value; superoxide response (% of plate mean), % at 10 µM;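 active = superoxide response under a set limit, about three screen SD below normal, cut at about 65% in these data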;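 also: yeast aged for seven days with compound at 30 °C before DHE staining; 100% = average MFI of all compound-treated wells on the plate with controls excluded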
A3G deaminase = inhibitors of human APOBEC3G DNA deaminase; Q9HC16; 330,000 tested, 0.28% active; inhibition, % at 20 µM; recombinant A3G, ssDNA deamination FAM/TAMRA fluorescence;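 active = inhibition of at least 40% at 20 µM, with no more than 30% in the related APOBEC3A deaminase screen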;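 also: plate controls were DMSO wells with A3G for no effect and wells lacking A3G enzyme for full effect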
Target sequence (Q9HC16 whole entry, looked up): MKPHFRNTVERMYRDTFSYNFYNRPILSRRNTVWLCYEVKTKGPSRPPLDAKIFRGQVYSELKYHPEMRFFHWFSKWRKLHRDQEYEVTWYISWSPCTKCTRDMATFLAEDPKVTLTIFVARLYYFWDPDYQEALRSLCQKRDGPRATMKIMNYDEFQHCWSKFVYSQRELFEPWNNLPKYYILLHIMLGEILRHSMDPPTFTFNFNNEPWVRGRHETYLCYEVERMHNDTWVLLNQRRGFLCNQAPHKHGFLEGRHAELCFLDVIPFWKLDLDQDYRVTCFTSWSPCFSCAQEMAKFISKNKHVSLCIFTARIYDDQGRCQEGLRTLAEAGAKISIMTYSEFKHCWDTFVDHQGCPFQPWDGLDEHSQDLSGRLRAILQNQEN
PfGluPho conf = PfG6PD inhibition, single-dose confirmed. shares compounds with PfG6PD inh. recombinant PfGluPho, NADPH-diaphorase-resazurin fluorescence. inhibition, % at 20 µM. 2,400 tested, 34% active;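 active = inhibition of at least 50% at 20 µM in any single replicate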;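 also: 0% = DMSO with substrate and 100% = DMSO lacking glucose-6-phosphate substrate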
Diaphorase 10uM = inhibits diaphorase or oxidizes, flagging false PfG6PD hits; shares compounds with PfG6PD inh; diaphorase-coupled resazurin reduction, fluorescence, NADPH 10 uM; inhibition, % at 20 µM; 820 tested, 39% active;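 active = average inhibition reaching 50% or more with the compound at 20 µM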;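 also: resorufin red fluorescence formed as diaphorase reduces resazurin using NADPH; 0% = DMSO with enzyme and 100% = DMSO without enzyme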
Diaphorase 30uM = inhibits diaphorase or oxidizes, flagging false PfG6PD hits; shares compounds with PfG6PD inh; Diaphorase/resazurin coupled assay, resorufin fluorescence, 30 uM NADPH; inhibition, % at 20 µM; 820 tested, 29% active; AID 504863;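 active = inhibition averaging 50% or more, tested at 20 µM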;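 also: 0% = DMSO with enzyme and 100% = DMSO wells lacking diaphorase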
The depositor's hits bear a star; x = no result given.

SMILES | A3A deaminase | PfM18AAP inh | PfG6PD inh | CR mimetic SO | A3G deaminase | PfGluPho conf | others
O=C(O)c1ccc(-n2cc(-c3cc4ccccc4oc3=O)[nH]c2=S)cc1 | x | 1 | 61* | x | x | 25
COc1ccc2[nH]c(=O)c(CNc3cccc(C)c3)cc2c1 | 1 | 8 | 69* | 88 | -1 | -2
Cn1c(=O)[nH]c(=O)c2c1nc(SCC(=O)O)n2CCc1ccccc1 | -5 | 3 | 63* | 88 | -3 | 9
Cc1cc(NC(=O)Cc2ccsc2)ccc1Br | -4 | -2 | 8 | 102 | -12 | x
CCOC(=O)c1ccc(/[N+]([O-])=C/c2ccccc2)cc1 | 3 | x | 90* | 73 | 13 | 97* | Diaphorase 10uM=49;Diaphorase 30uM=8
CCOC(=O)N1CCN(C(=O)Nc2ccc3oc(C)nc3c2)CC1 | 0 | 10 | 62* | 114 | 1 | -4
CC(NC(=O)c1ccco1)c1nc(-c2ccc(C(C)(C)C)cc2)no1 (stereo unspecified) | -2 | 3 | 66* | 113 | -8 | 4
Cc1cccc(C(=O)Nc2ccc(C(=O)c3ccccc3)cc2)c1 | -1 | x | 63* | 86 | -3 | 6
CC(CCN1C(Nc2ccccc2)=NC[C@@H]1Cc1ccccc1)c1ccccc1 (stereo partly specified) | -3 | 0 | 10 | 113 | -10 | x
CCNC(=O)NC(=O)COC(=O)c1ccccc1SCC(=O)NC(=O)NCC | 1 | -7 | 59* | 90 | -2 | 32
Oc1ccc(N2CCN(C(c3cccs3)c3nnnn3CCc3ccccc3)CC2)cc1 (stereo unspecified) | 0 | 14 | 66* | 86 | 18 | 8
CCOc1ccccc1C(=O)Nc1ccc(S(=O)(=O)Nc2nccc(C)n2)cc1 | -1 | -2 | 73* | 97 | -5 | 14
Cc1cc(-n2c(C)cc(C(=O)CSc3ccccn3)c2C)no1 | -4 | x | 67* | 99 | -6 | 23
CC(=O)Nc1cc([N+](=O)[O-])ccc1OCc1ccccc1 | x | x | 72* | x | x | 50* | Diaphorase 10uM=45;Diaphorase 30uM=37
COC(=O)CCC(=O)OC1(C)C(=O)C2=CN(C3CCCC3)C(c3ccc(OC)cc3)=CC2=C(Br)C1=O (stereo unspecified) | -2 | x | 70* | 100 | -6 | 67* | Diaphorase 10uM=56*;Diaphorase 30uM=51*
O=C(NCc1cccnc1)C1C2C=CC(C2)C1C(=O)Nc1cccc(C(F)(F)F)c1 (stereo unspecified) | x | x | 14 | x | x | x
O=C1N=C(c2ccccc2)S/C1=C\c1cccs1 | -3 | -3 | 63* | 130 | 12 | 30
O=C(NCCn1cc(SCc2ccccc2)c2ccccc21)c1c(F)cccc1F | -4 | 8 | 64* | 108 | -1 | -20
CC(C)(C)C(=O)OCc1nc(-c2ccc(Cl)cc2)cs1 | 3 | 1 | 27 | 100 | 6 | x
CC1CCC/C(=C\Nc2ccc(C(=O)O)c(O)c2)C1=O (stereo unspecified) | -3 | 26 | 9 | 113 | -7 | x
S=c1[nH]nc(-c2ccc(Cl)cc2)n1-c1ccc(Cl)cc1 | 0 | 15 | 2 | 99 | 4 | x
Cc1ccc2nc(SCC(=O)N/N=C/c3ccco3)cc(C)c2c1 | 2 | 9 | 69* | 96 | 0 | 50* | Diaphorase 10uM=66*;Diaphorase 30uM=36
Cc1ccc(-c2cc(-c3ccccc3)c(C#N)c(N)n2)o1 | -7 | -5 | 83* | 122 | -2 | -6
CCCCn1c(N)c(N(CC(C)C)C(=O)COc2cc(C)ccc2Cl)c(=O)[nH]c1=O | 2 | x | 3 | x | -5 | x
CCOc1ccccc1NS(=O)(=O)c1c(C)noc1C | -2 | -9 | 63* | 97 | -4 | 54* | Diaphorase 10uM=45;Diaphorase 30uM=34
SMILES | A3A deaminase | PfM18AAP inh | PfG6PD inh | CR mimetic SO | A3G deaminase | PfGluPho conf | others
Nc1ccccc1C(=O)N1O[C@@H]2C=C[C@H]1CC2 | 0 | x | 14 | 97 | -1 | x
NNc1nc(-c2ccccc2)c2cc(Cl)ccc2n1 | -3 | 19 | 17 | 97 | -8 | x
O=C(Nc1nnc(S(=O)(=O)N2CCOCC2)s1)c1ccc(F)cc1 | -3 | -6 | 86* | 98 | -2 | 56* | Diaphorase 10uM=30;Diaphorase 30uM=45
COc1ccc(CN(C)S(=O)(=O)c2nnc(NC(=O)c3cccc(C)c3)s2)cc1OC | 1 | -3 | 80* | 96 | 6 | 64* | Diaphorase 10uM=64*;Diaphorase 30uM=40
O=c1[nH]c2ccc(NS(=O)(=O)c3ccc(Cl)cc3)cc2[nH]1 | -2 | -10 | 64* | 111 | -2 | 2
O=C(NCCn1cc(SCc2ccc(F)cc2)c2ccccc21)c1ccccc1F | 1 | 4 | 77* | 101 | -2 | -13
Cc1cccc(C(=O)Nc2ccc(C(=O)c3ccncc3)cc2)c1 | x | x | 64* | x | x | 10
CC1(C)CC(=O)C=C(c2n[nH]nc2C2CC2)C1 | x | x | 8 | x | x | x
COc1ccc(CCC(=O)Nc2cc(S(=O)(=O)N3CCCCC3)ccc2N(C)C)cc1 | -2 | x | 9 | 110 | -7 | x
CC(/C=N/n1c(-c2ccc(C)cc2)n[nH]c1=S)=C\c1ccco1 | -2 | 14 | 22 | 92 | 17 | x
Cc1cccc(/N=C/c2c(O)[nH]c3ccccc23)n1 | -3 | -5 | 65* | 98 | -8 | 15
S=C(NN=Cc1ccccn1)N(Cc1ccccn1)Cc1ccccn1 | x | x | 80* | x | x | 55* | Diaphorase 10uM=-9;Diaphorase 30uM=-1
COC(=O)C1=C(C)N(Cc2ccccc2)C(=NCc2cccc(C(F)(F)F)c2)N[C@H]1c1cccc(F)c1 | -2 | 9 | 20 | x | -3 | x
CCN(C[C@H]1N[C@@](CC)(C(=O)OC)[C@H]2C(=O)N(C)C(=O)[C@@H]12)C(=O)c1ccc(C(C)(C)C)cc1 | 0 | x | 8 | 105 | -3 | x
COc1ccc(CCNC(=O)/C=C/c2ccco2)cc1 | -4 | -27 | 24 | 92 | -4 | x
S=c1ncc2[nH]c(=S)[nH]c2[nH]1 | x | x | 68* | x | x | 59* | Diaphorase 10uM=-21;Diaphorase 30uM=2
CCOC(=O)/C(=N/Nc1ccccc1)N1CCCc2ccccc21 | -3 | 7 | 95* | 94 | -5 | 33
O=C(Cc1cccc(NC(=O)C2CCCN(C(=O)C3CCCCC3)C2)c1)Nc1cccc(C(=O)N2CCCC2)c1 (stereo unspecified) | -1 | x | -9 | 91 | -6 | x

Bioassay records deposited in PubChem BioAssay by several laboratories.
